High-throughput results as filed in PubChem.
Wnt act: activators of Wnt/beta-catenin signaling. activation, % at 9.35 µM. AID 743398. Wnt/beta-catenin reporter cell assay, activator, plate reader. 1.2% of 300,000 active; in the data active means activation above about 30%, passing the limit was not always enough; inconclusive means no clear call, values can overlap the other calls
esBAF inh: inhibitors of esBAF chromatin remodeling in mouse ES cells. Bmi1-luciferase knock-in reporter, 24 h; 100% = twice the neutral-well signal. reporter increase, % at 12.5 µM. 2% of 350,000 active; in the data active means activation above about 40%; inconclusive means no clear call, values can overlap the other calls;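 further: a rise in the Bmi1 reporter signal indicates esBAF inhibition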
AHR act: activates the human aryl hydrocarbon receptor; AID 2796; 2.5% of 320,000 active; P35869; AHR-responsive luciferase reporter cells, luminescence; activation, % at 5 µM; in the data active means activation above about 47%
Target sequence (P35869 whole entry, looked up): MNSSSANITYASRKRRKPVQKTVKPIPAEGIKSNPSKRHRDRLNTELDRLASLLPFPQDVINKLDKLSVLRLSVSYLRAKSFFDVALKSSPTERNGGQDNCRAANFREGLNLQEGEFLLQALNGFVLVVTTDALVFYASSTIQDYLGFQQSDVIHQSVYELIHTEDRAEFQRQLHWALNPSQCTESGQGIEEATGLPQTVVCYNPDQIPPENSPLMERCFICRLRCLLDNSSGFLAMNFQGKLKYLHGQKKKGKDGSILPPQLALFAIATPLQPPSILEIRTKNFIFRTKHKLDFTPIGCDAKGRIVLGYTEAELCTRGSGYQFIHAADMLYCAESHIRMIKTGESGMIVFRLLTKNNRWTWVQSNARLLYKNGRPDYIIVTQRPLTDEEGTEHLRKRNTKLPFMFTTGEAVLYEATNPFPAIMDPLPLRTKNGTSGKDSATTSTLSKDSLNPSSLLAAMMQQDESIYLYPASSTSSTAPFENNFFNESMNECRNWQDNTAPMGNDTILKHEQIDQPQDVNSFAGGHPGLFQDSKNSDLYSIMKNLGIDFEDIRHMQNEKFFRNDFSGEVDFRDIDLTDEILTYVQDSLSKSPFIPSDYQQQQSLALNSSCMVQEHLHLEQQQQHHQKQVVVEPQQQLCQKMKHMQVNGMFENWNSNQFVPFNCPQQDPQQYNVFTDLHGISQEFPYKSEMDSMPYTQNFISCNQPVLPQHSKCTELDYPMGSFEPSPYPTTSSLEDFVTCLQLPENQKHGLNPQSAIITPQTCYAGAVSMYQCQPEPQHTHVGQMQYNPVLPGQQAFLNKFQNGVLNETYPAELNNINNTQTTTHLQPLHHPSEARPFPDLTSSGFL
FXN GAA850 act: activators of GAA850 frataxin (FXN) promoter; HEK293 lucGAA850 FXN promoter luciferase reporter, 24 h; percent of 10 µM SAHA response; activation, % at 6 µM; 0.56% of 360,000 active; AID 540364;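 active means activation above the average of all compounds screened plus 3 SD, cutoff fixed separately per campaign, cut at about 7.5% in these data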
MITF act: increases MITF-driven TRPM1 promoter luciferase signal; SK-MEL-5 TRPM1-promoter luciferase, 24 h; % of positive control, neutral wells = 0; activation, % at 12.5 µM; 0.75% of 300,000 active; AID 588334;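 active means mean activation of at least 80% with every replicate also reaching 80%; inconclusive means mean reaches 80% but some replicate falls short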
GAA30 counter: activates GAA30 frataxin promoter, counter-screen for GAA850 activators. shares compounds with FXN GAA850 act. activation, % at 6 µM. HEK293 lucGAA30 FXN promoter luciferase, 24 h; DMSO = 0%, 5 µM ipriflavone = 100%. 66% of 1,900 active. AID 588350;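 active means mean activation above the mean of solvent-only control wells plus 3 SD, cut at about 22% in these data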;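 further: counterscreen of GAA850 promoter hits where activity marks nonselective or luminescence artifacts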
GAA850 confirm: confirmation of GAA850 frataxin (FXN) promoter activators; shares compounds with FXN GAA850 act; HEK293 lucGAA850 FXN promoter luciferase reporter, 24 h; 100% = activation by SAHA; activation, % at 6 µM; 86% of 1,900 active;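 active means mean activation above a set limit taken from the primary screen, cut at about 8% in these data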
Of the large screens only hits and unclear results are named; the others gave an inactive call (follow-up assays come after a bar, where shown). Rows were chosen to be rich in hits. Some 4.2% of all compounds tested hit in one or more screens of this group.

CN(C)c1ccc(O)c2c1CC1CC3[C@@H](N(C)C)C(=O)C(C(N)=O)=C(O)[C@]3(O)C(=O)C1=C2O (stereo partly specified)	FXN GAA850 act 15 | GAA30 counter 29 | GAA850 confirm 10
Cn1c2ccccc2c2nnc(SCC(N)=O)nc21	none
CNc1nc(Nc2ccc(Br)cc2)nc(N)c1[N+](=O)[O-]	AHR act 70.2, FXN GAA850 act 9.1 (no result: Wnt act, esBAF inh) | GAA30 counter 91.1 | GAA850 confirm 41.6
C/C=C/c1cnc2c(c1)C(=O)N([C@@H](C)CO)C[C@@H](C)[C@H](CN(C)S(=O)(=O)c1ccccc1)O2	none (no result: Wnt act, AHR act, FXN GAA850 act, MITF act)
Cc1ccc2nc(SCC(=O)Nc3c(F)cccc3F)[nH]c2c1	none
O=C1CSc2ccc(C(=O)NCCC3=CCCCC3)cc2N1	esBAF inh 50, FXN GAA850 act 7.8 | GAA30 counter 76 | GAA850 confirm 24
Nc1nn(-c2cccc(F)n2)cc1-c1ccc(Cl)cc1	none (no result: AHR act)
COc1ccc(CN(C)C[C@@H]2OCCCC[C@@H](C)Oc3ccc(NC(=O)CCCN(C)C)cc3C(=O)N([C@H](C)CO)C[C@H]2C)cc1	none (no result: Wnt act, AHR act, FXN GAA850 act, MITF act)
COc1ccc(C2=C(N)c3ccccc3C2=O)cc1	FXN GAA850 act 7.7 (no result: Wnt act) | GAA30 counter 102.1 | GAA850 confirm 33.5
O=C(/C=C\c1ccc(-c2ccccc2)o1)c1ccccc1	Wnt act 37, FXN GAA850 act 12 (no result: esBAF inh) | GAA30 counter 67 | GAA850 confirm 27
O=C(NCC[C@H]1CC[C@@H](NS(=O)(=O)c2cccc(F)c2)[C@@H](CO)O1)C1CC1	none (no result: Wnt act, AHR act, FXN GAA850 act, MITF act)
CCNC(=O)C[C@@H]1CC[C@H]2[C@@H](COc3ccc(NC(=O)Nc4ccccc4C)cc3C(=O)N2C)O1	none (no result: Wnt act, AHR act, FXN GAA850 act, MITF act)
CCN(Cc1ccc(OC)c(F)c1)C(=O)c1cc2ccccc2o1	FXN GAA850 act 8.5 | GAA30 counter 34.5 | GAA850 confirm 17.5
COc1ccc(-n2c(SCC(=O)Nc3ccc(NC(C)=O)cc3)nc3c([nH]c4ccccc43)c2=O)cc1OC	none
COC(=O)c1ccc(NC(=O)CSC2=NCCN2)cc1	FXN GAA850 act 10.0 (no result: Wnt act, esBAF inh) | GAA30 counter 34 | GAA850 confirm 16
CCOC(=O)c1sc(NC(=O)CCN2CCCCCC2)c(C(=O)OCC)c1C	FXN GAA850 act 10 | GAA30 counter inactive | GAA850 confirm inactive
COc1ccc2c(c1)[C@H]1[C@H](CO2)[C@H](c2ccccc2)[C@]2(C)C(=O)N(CC3CCCO3)CC(=O)N12 (stereo partly specified)	none
COc1ccc(Cl)cc1CC1(C)C(=O)Nc2ccc(S(=O)(=O)NC3CCCCC3)cc21 (stereo unspecified)	FXN GAA850 act 16.1 (no result: AHR act, MITF act) | GAA30 counter inactive | GAA850 confirm 13.2
COc1ccccc1CN1CC(C(=O)NCc2ccc(C)c(F)c2)CCC1=O (stereo unspecified)	none
C=CCn1c(SC(C)C(=O)NCCC2=CCCCC2)nc2ccccc2c1=O (stereo unspecified)	FXN GAA850 act 10.4 (no result: Wnt act) | GAA30 counter inactive | GAA850 confirm 9.5
CC1(Cc2ccc(F)cc2)C(=O)Nc2ccc(S(=O)(=O)NC3CCCCC3)cc21 (stereo unspecified)	FXN GAA850 act 9.7 (no result: AHR act, MITF act) | GAA30 counter inactive | GAA850 confirm inactive
O=C(Nc1ccc(F)cc1)Nc1ccc(N2CCOCC2)c2nonc12	FXN GAA850 act 8.2, MITF act 94 (no result: esBAF inh) | GAA30 counter 103 | GAA850 confirm 32
CCOC(=O)CS(=O)(=O)c1nc(-c2ccccc2)cc(C(F)(F)F)n1	FXN GAA850 act 11.0 (no result: Wnt act, esBAF inh) | GAA30 counter inactive | GAA850 confirm inactive
CC(C)(C)C(=O)Cn1ncc(Cl)c(Cl)c1=O	FXN GAA850 act 9.0 (no result: esBAF inh, AHR act) | GAA30 counter inactive | GAA850 confirm inactive
CNC(=O)CSc1nc(SC)ns1	none (no result: esBAF inh)
COc1cccc(/C=C2\SC(=S)N(CCC(=O)NC3C=CS(=O)(=O)C3)C2=O)c1 (stereo unspecified)	FXN GAA850 act 10 | GAA30 counter 30 | GAA850 confirm 14
Cc1c(CCOC(=O)CC23CC4CC(CC(C)(C4)C2)C3)sc[n+]1CC(=O)c1ccccc1	FXN GAA850 act 9.7 (no result: esBAF inh) | GAA30 counter inactive | GAA850 confirm 14
CC(=O)Nc1ccc2nc(-c3ccc(Br)o3)[nH]c2c1	none (no result: esBAF inh)
C[C@@H](NC(=O)C[C@@H]1C=C[C@H](NC(=O)C2CCOCC2)[C@@H](CO)O1)c1ccccc1	none (no result: Wnt act, AHR act, FXN GAA850 act, MITF act)
O=C(NCCCn1ccnc1)c1cc2cc([N+](=O)[O-])ccc2oc1=O	FXN GAA850 act 11.9 (no result: esBAF inh) | GAA30 counter inactive | GAA850 confirm inactive
CN(Cc1ccccc1)C(=O)c1ccccc1C(=O)OCC(=O)N(Cc1ccccc1)C(C)(C)C	none
Cc1ccc(OCc2ccc([N+](=O)[O-])cc2)c([N+](=O)[O-])n1	Wnt act 33.2, FXN GAA850 act 8.4, MITF act 138.8 (no result: esBAF inh) | GAA30 counter 117.5 | GAA850 confirm 34.2
COc1ccc(Nc2ccc3c(c2)=NC2(CCCCC2)[N+]=3[O-])cc1	FXN GAA850 act 17 (no result: MITF act) | GAA30 counter 50 | GAA850 confirm 106
O=C1[C@H]2[C@@H](c3ccc(F)cc3)N3C(=O)N(c4cccc(F)c4)C(=O)[C@@]3(Cc3ccccc3)[C@H]2C(=O)N1C1CCCCC1	FXN GAA850 act 11 | GAA30 counter 28 | GAA850 confirm 14
CC(C)NC(=O)Nc1ccc2c(c1)C(=O)N([C@@H](C)CO)C[C@@H](C)[C@H](CN(C)S(C)(=O)=O)OCCCC[C@@H](C)O2	none (no result: Wnt act, AHR act, FXN GAA850 act, MITF act)
CCOC(=O)[C@H]1[C@H]2COc3ccc(Br)cc3[C@@H]2N2C(=O)c3c(C)cc(C)cc3NC(=O)[C@@]12C	FXN GAA850 act 14.4 | GAA30 counter 28.3 | GAA850 confirm 18.6
CCCN1C(=O)S/C(=C\c2ccc(N3CCOCC3)o2)C1=O	esBAF inh inconclusive, FXN GAA850 act 9.8 | GAA30 counter 95 | GAA850 confirm 29
CC[C@@]1(C(=O)OC)N[C@H](CN(C)C(=O)Nc2ccc(C(F)(F)F)cc2)[C@@H]2C(=O)N(Cc3ccccc3)C(=O)[C@@H]21	FXN GAA850 act 8.9 | GAA30 counter 27 | GAA850 confirm 11
COc1ccc(N2C(=O)NC(NC(=O)C(C)(C)C)(C(F)(F)F)C2=O)cc1 (stereo unspecified)	FXN GAA850 act 9.2 | GAA30 counter inactive | GAA850 confirm 8.2
Cc1sc(NC(=O)c2ccccc2)c(C#N)c1-c1ccccc1	FXN GAA850 act 10.8 (no result: Wnt act, esBAF inh) | GAA30 counter 111.4 | GAA850 confirm 38.0
O=C(NCCCCCCNC(=O)c1cccs1)c1cccs1	none (no result: esBAF inh)
O=[N+]([O-])c1ccc(C2CC(c3ccccc3)=Nc3ccccc3S2)cc1 (stereo unspecified)	none
CN(Cc1nc2ccccc2n1C)S(=O)(=O)c1ccc(Cl)cc1	none (no result: Wnt act)
NCC[C@@H]1CC[C@@H](NC(=O)Nc2ccc(F)cc2)[C@@H](CO)O1	none (no result: Wnt act, AHR act, FXN GAA850 act, MITF act)
